Among the test systems are T-47D breast; BT-549 breast; MDA-MB-435 melanoma; SW-620 colon; MCF7 breast; HCT-116 colon; HCC-2998 colon; KM12 colon.
What all share (assay): NCI-60 one-dose screen, 48 h (100 = growth as untreated, 0 = no growth, -100 = all killed)
Conditions in all cases: 10 µM unless noted

About 83,000 compounds went through this panel and 20% of them were active in at least one assay; those are over-represented in the sample as a whole.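 Cell lines were cultured in 96-well plates, exposed to a single compound concentration, and assessed for percent growth 48 hours later.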 Values without a mark were called inactive. Active and inactive are the calls of the source. Rule for the calls: active = growth percent below 10; inactive = the rest.

With `O=[N+]([O-])c1ccc(Sc2nc(Cl)nc(NC3CCCC3)n2)cc1`, the growth in the assay with T-47D breast is -35.4% [100 µM] (active); in the assay with BT-549 breast it was -97.1% [100 µM] (active); in the assay on MDA-MB-435 melanoma, -95.9% [100 µM] (active); in the assay on SW-620 colon, -63.1% [100 µM] (active); with MCF7 breast it was -84.9% [100 µM] (active); in the assay on HCT-116 colon, -94.3% [100 µM] (active). Also, the values for the growth in the assay on HCC-2998 colon and in the assay with KM12 colon were -86.5% [100 µM] (active) and -96.9% [100 µM] (active), respectively.
As for `Cc1cc(-c2ccccc2)on1`, the growth is 96% with T-47D breast; 119% in the assay on BT-549 breast; 107% in the assay with MDA-MB-435 melanoma; 109% in the assay with SW-620 colon; 106% with MCF7 breast; 101% with HCT-116 colon. For the same compound, the growth is 111% in the assay with HCC-2998 colon and 106% with KM12 colon.
Turning to `N/C(=N\OC(=O)c1ccccc1)C(Cc1ccccc1)C(=O)NOC(=O)c1ccccc1` (configuration not stated), the growth in the assay with T-47D breast was 76.1%; in the assay with BT-549 breast, 26.4%; with MDA-MB-435 melanoma, 5.12% (active); in the assay with SW-620 colon it was 65.3%; in the assay on MCF7 breast, 51.3%; with HCT-116 colon, 2.08% (active). The growth in the assay with HCC-2998 colon was 96.4%; in the assay with KM12 colon, 24.2%.
As to `COc1cc(OC)c(C(=O)/C=C/c2cccc(OC(C)=O)c2)cc1CC=C(C)C`, the growth in the assay with T-47D breast was 52.3%; in the assay on BT-549 breast it was 81.8%; in the assay with MDA-MB-435 melanoma it was 73.6%; in the assay on SW-620 colon it was 35.5%; in the assay on MCF7 breast, 44.6%; in the assay with HCT-116 colon, 47.1%. Further, the growth was 72.9% in the assay with HCC-2998 colon and 68.8% with KM12 colon.
`CC(=O)Cc1ccccn1`: the growth in the assay on T-47D breast is 108%; with BT-549 breast it was 97.8%; in the assay with MDA-MB-435 melanoma, 102%; in the assay on SW-620 colon, 108%; in the assay with MCF7 breast, 97.8%; in the assay on HCT-116 colon, 107%. In addition, the growth in the assay on HCC-2998 colon was 111%; in the assay with KM12 colon it was 105%.
Consider `O=C1C=CN2C(=O)CC=CC2[C@@H]1O` (some centres not stated), for which the growth with T-47D breast was 90.4%; in the assay with BT-549 breast, 102%; in the assay on MDA-MB-435 melanoma it was 124%; with SW-620 colon, 111%; with MCF7 breast, 96.5%; with HCT-116 colon, 96.5%. Further, the growth in the assay on HCC-2998 colon is 114%; with KM12 colon, 105%.
Consider `Cc1cccc(N=NC(=S)NNc2cccc(C)c2)c1`, for which the growth in the assay on T-47D breast is 97.6%; with BT-549 breast, 134%; in the assay with MDA-MB-435 melanoma, 112%; with SW-620 colon, 107%; in the assay with MCF7 breast it was 92.8%; with HCT-116 colon, 109%. Besides, the growth in the assay with HCC-2998 colon was 104%; in the assay with KM12 colon, 124%.
Take `COc1ccc2[nH]cc(C3(c4c[nH]c5ccc(OC)cc45)C(=O)Nc4ccc(Cl)cc43)c2c1`: the growth is 76.4% with T-47D breast; 93.7% with BT-549 breast; 23.3% in the assay with MDA-MB-435 melanoma; 30% in the assay with SW-620 colon; 61.7% with MCF7 breast; 64.3% in the assay on HCT-116 colon. In addition, the growth is 58% in the assay with HCC-2998 colon and 14.8% in the assay with KM12 colon.
Take `COc1cccc(-c2nc3sccn3c2-c2ccnc(NCCN3CCCN(C)S3(=O)=O)n2)c1`: the growth in the assay with T-47D breast was 72.4%; in the assay on BT-549 breast, 100%; with MDA-MB-435 melanoma it was 57.7%; in the assay on SW-620 colon, 131%; with MCF7 breast, 106%; in the assay with HCT-116 colon, 78.1%. The growth is 114% in the assay on HCC-2998 colon and 100% with KM12 colon.
Take `O=C(/C=C/c1ccccc1Br)c1cccc(OCCCCOc2cccc(C(=O)/C=C/c3ccccc3Br)c2)c1`: the growth in the assay with T-47D breast was 75.4%; in the assay on BT-549 breast, 104%; with MDA-MB-435 melanoma, 97%; with SW-620 colon, 99%; in the assay with MCF7 breast it was 28.1%; with HCT-116 colon, 16.4%. Moreover, the growth in the assay with HCC-2998 colon was 109%; in the assay with KM12 colon, 101%.
Regarding `Clc1ccc(-c2cnc3nonc3n2)s1`, the growth was 58.4% in the assay with T-47D breast; 93.8% in the assay on BT-549 breast; -10.6% (active) in the assay on MDA-MB-435 melanoma; 82.6% in the assay on SW-620 colon; 38.7% in the assay with MCF7 breast; 67% in the assay with HCT-116 colon. In addition, the figures for the growth in the assay on HCC-2998 colon and in the assay on KM12 colon were 109% and 77.1%, respectively.
Take `CCOC(=O)Nc1ccc2nc(Sc3ccc(Cl)cc3)sc2c1`: the growth in the assay with T-47D breast is 36.4%; in the assay with BT-549 breast, 58.5%; in the assay on MDA-MB-435 melanoma, 1.41% (active); with SW-620 colon, 29%; with MCF7 breast it was 16.7%; with HCT-116 colon, 30.5%. In addition, the growth with HCC-2998 colon was 57.1%; with KM12 colon, 26.9%.
Take `CCN(CC)c1cc(C)c(Cc2c(OC)ccc3ccccc23)cc1C`: the growth with T-47D breast is 82.3%; in the assay with BT-549 breast, 105%; in the assay on MDA-MB-435 melanoma, 104%; with SW-620 colon, 86.1%; with MCF7 breast, 90.9%; with HCT-116 colon, 86.2%. The growth is 100% with HCC-2998 colon and 98.1% in the assay on KM12 colon.
Consider `CC(CN1CCN(CC(C)Nc2ccnc3cc(Cl)ccc23)CC1)Nc1ccnc2cc(Cl)ccc12` (configuration not stated), for which the growth in the assay with T-47D breast is -21.3% (active); in the assay with BT-549 breast, 10.8%; in the assay on MDA-MB-435 melanoma it was -45.4% (active); with SW-620 colon it was 5.03% (active); in the assay on MCF7 breast, 10.6%; in the assay on HCT-116 colon, -83.2% (active). The growth in the assay with HCC-2998 colon is -5.03% (active); in the assay on KM12 colon it was 19.8%.

These data come from PubChem BioAssay (NCI).
